# Test results as given in PubChem BioAssay (Tox21).
# Unmarked numbers belong to inactive results. Records with an inconclusive call do not appear. Entries that show only a call come without a potency. The source made the active and inactive calls. Unless noted, calls come from the whole dose curve; as a rule, active = well fitted curve in the direction sought with a large enough effect in the repeat runs; inconclusive = weak or mixed curves; inactive = no such curve, though single readings can be large; an effect the other way counts as inactive or inconclusive.
# Legend:
# [1] = qHTS assay to test for compound auto fluorescence at 535 nm (green) in HEK293 cells (AID 720680)
# [2] = qHTS assay to test for compound auto fluorescence at 460 nm (blue) in HEK293 cell free culture (AID 720681)
# How it was run: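 Test compounds were pinned into cell-free culture medium (DMEM with 10% FBS) and fluorescence was read directly at Ex/Em 405/460 nm. Signals were expressed as fluorescence equivalents of triamterene, with DMSO vehicle as control.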
# [3] = qHTS assay to test for compound auto fluorescence at 535 nm (green) in HEK293 cell free culture (AID 720682)
# How it was run: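 Compounds were pin-transferred into cell-free DMEM with 10% FBS, and green fluorescence was read at excitation 485 nm and emission 535 nm. Intensities were expressed as fluorescein-equivalent values.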
# [4] = qHTS assay to test for compound auto fluorescence at 590 nm (red) in HEK293 cell free culture (AID 720683)
# How it was run: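 Tox21 10K library compounds were pinned into cell-free DMEM with 10% FBS and fluorescence was read at excitation 540 nm. Activity is expressed as Rose Bengal sodium equivalency.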
# [5] = qHTS assay to test for compound auto fluorescence at 590 nm (red) in HepG2 cell free culture (AID 720684)
# How it was run: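 Measured in medium alone (MEM containing 10% FBS) following pintool addition of compound; emission at 590 nm with 540 nm excitation, referenced to Rose Bengal sodium.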
# [6] = qHTS assay to test for compound auto fluorescence at 460 nm (blue) in HepG2 cell free culture (AID 720685)
# How it was run: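 Compound (23 nL) or DMSO pinned into cell-free MEM with 10% FBS; blue fluorescence read at 405/460 nm excitation/emission, expressed as auto-fluorescence equivalency to triamterene.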
# [7] = qHTS assay to test for compound auto fluorescence at 535 nm (green) in HepG2 cell free culture (AID 720686)
# [8] = qHTS assay to test for compound auto fluorescence at 460 nm (blue) in HepG2 cells (AID 720687)
# How it was run: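 Cells (2,000/well in MEM with 10% FBS) attached overnight at 37 C, then were exposed to compound or DMSO for 1 hr at 37 C, 5% CO2. Fluorescence read at Ex/Em 405/460 nm, expressed as triamterene-equivalent signal.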
# [9] = target: Glucocorticoid receptor (Homo sapiens) (UniProt P04150); experiment: qHTS assay to identify small molecule agonists of the glucocorticoid receptor (GR) signaling pathway (AID 720691; active = well fitted activation curve with a large enough effect in the signal ratio in the repeat runs, not every such curve was filed as active; the % refers to the signal ratio)
# How it was run: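 Fluorescence intensity from LiveBLAzer B/G FRET substrate (2 h, room temperature) reports beta-lactamase expression driven by the glucocorticoid response element in GR-bla HeLa cells after 18 h compound exposure at 37 C.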
# [10] = target: Glucocorticoid receptor (Homo sapiens) (UniProt P04150); experiment: qHTS assay to identify small molecule antagonists of the glucocorticoid receptor (GR) signaling pathway (AID 720692; active = well fitted inhibition curve with a large enough effect in the signal ratio in the repeat runs, not every such curve was filed as active; the % refers to the signal ratio)
# How it was run: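 HeLa GR-bla cells; cmpd + dex 5 nM final, 18 h 37 C; LiveBLAzer B/G FRET substrate 2 h RT; fluorescence intensity read. Antagonist mode, qHTS.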
# [11] = qHTS assay to identify small molecule antagonists of the glucocorticoid receptor (GR) signaling pathway - cell viability counter screen (AID 720693); note: nearly all actives have a fitted effect of over 55% in size
# [12] = qHTS assay for identifying genotoxic compounds that show differential cytotoxicity against isogenic chicken DT40 cell lines with known DNA damage response pathways - wild type cell line (AID 743012); note: nearly all actives have a fitted effect of over 60% in size
# How it was run: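 Wild type DT40, 300 cells/well, ~0.5 h settle at 37 C/5% CO2; compounds in DMSO added by pintool; 40 h at 37 C/5% CO2; CellTiter-Glo, 30 min RT; luminescence.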
# [13] = qHTS assay for identifying genotoxic compounds that show differential cytotoxicity against isogenic chicken DT40 cell lines with known DNA damage response pathways - Rev3 mutant cell line (AID 743014); note: nearly all actives have a fitted effect of over 55% in size; note: potency is the fitted concentration of half-maximal effect
# [14] = qHTS assay for identifying genotoxic compounds that show differential cytotoxicity against isogenic chicken DT40 cell lines with known DNA damage response pathways - Rad54/Ku70 mutant cell line (AID 743015); note: nearly all actives have a fitted effect of over 60% in size
# [15] = qHTS assay to identify small molecule antagonists of the androgen receptor (AR) signaling pathway - cell viability counter screen (AID 743033; note: nearly all actives have a fitted effect of over 45% in size)
# [16] = target: Androgen receptor (Homo sapiens) (UniProt P10275); experiment: qHTS assay to identify small molecule antagonists of the androgen receptor (AR) signaling pathway (AID 743035; active = well fitted inhibition curve with a large enough effect in the signal ratio in the repeat runs, not every such curve was filed as active; the % refers to the signal ratio)
# How it was run: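 Fluorescence from a beta-lactamase FRET substrate (LiveBLAzer B/G, 2 h, room temperature) measured inhibition of R1881-stimulated signaling in GeneBLAzer AR-UAS-bla HEK293 cells exposed to compound for 16 h at 37C.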
# [17] = target: Androgen receptor (Homo sapiens) (UniProt P10275); experiment: qHTS assay to identify small molecule agonists of the androgen receptor (AR) signaling pathway (AID 743036; active = well fitted activation curve with a large enough effect in the signal ratio in the repeat runs, with a control signal flat, not every such curve was filed as active; the % refers to the signal ratio)
# How it was run: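 Activation was read as beta-lactamase FRET signal from LiveBLAzer B/G substrate, added for 2 h at room temperature. Before that, GeneBLAzer AR-UAS-bla GripTite (HEK293) cells had 16 h compound exposure at 37C.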
# [18] = target: Androgen receptor (Homo sapiens) (UniProt P10275); experiment: qHTS assay to identify small molecule agonists of the androgen receptor (AR) signaling pathway using the MDA cell line (AID 743040; note: nearly all actives have a fitted effect of over 20% in size)
# How it was run: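 Luminescence from ONE-Glo, read after 30 min at room temperature, reflects MMTV-driven luciferase in MDA-kb2 cells (AR- and GR-responsive). Treatment lasted 16 h at 37C, 0% CO2.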
# [19] = qHTS assay to identify small molecule antagonists of the androgen receptor (AR) signaling pathway using the MDA cell line - cell viability counter screen (AID 743041; note: nearly all actives have a fitted effect of over 45% in size)
# How it was run: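 Viability counter screen run alongside the AR antagonist reporter: cells seeded 5 h before compound, R1881 added, 16 h incubation at 37C without CO2, fluorescent CellTiter-Fluor signal quantified.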
# [20] = target: Androgen receptor (Homo sapiens) (UniProt P10275); experiment: qHTS assay to identify small molecule antagonists of the androgen receptor (AR) signaling pathway using the MDA cell line (AID 743042; note: nearly all actives have a fitted effect of over 55% in size)
# How it was run: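 MDA-kb2 cells (human breast carcinoma, stably carrying an MMTV-luciferase reporter responsive to AR and GR) were plated at 3,000 cells/well and preincubated 5 hr at 37C, then given compound plus R1881 agonist for 16 h. ONE-Glo luminescence was read.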
# Glucocorticoid receptor (Homo sapiens), sequence (P04150 whole entry, looked up): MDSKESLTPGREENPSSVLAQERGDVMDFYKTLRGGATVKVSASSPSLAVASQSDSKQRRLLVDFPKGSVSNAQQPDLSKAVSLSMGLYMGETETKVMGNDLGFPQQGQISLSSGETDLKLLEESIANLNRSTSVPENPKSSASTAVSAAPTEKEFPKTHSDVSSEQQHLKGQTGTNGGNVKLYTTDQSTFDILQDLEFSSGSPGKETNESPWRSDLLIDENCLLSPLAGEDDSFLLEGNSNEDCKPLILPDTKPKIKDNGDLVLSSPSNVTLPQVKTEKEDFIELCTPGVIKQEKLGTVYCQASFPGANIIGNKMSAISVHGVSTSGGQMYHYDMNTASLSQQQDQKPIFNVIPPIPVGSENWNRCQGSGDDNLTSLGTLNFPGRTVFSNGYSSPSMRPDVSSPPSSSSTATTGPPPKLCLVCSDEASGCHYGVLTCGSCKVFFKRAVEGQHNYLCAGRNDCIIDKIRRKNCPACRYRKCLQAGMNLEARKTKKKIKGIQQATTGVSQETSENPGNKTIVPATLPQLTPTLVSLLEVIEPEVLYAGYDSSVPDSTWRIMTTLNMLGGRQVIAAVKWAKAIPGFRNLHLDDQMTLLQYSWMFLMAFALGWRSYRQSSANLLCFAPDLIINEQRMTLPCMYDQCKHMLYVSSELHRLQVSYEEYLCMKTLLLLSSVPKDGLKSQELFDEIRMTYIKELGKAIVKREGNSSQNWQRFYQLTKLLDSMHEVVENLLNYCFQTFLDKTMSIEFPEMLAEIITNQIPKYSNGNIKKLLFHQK
# Androgen receptor (Homo sapiens), sequence (P10275 whole entry, looked up): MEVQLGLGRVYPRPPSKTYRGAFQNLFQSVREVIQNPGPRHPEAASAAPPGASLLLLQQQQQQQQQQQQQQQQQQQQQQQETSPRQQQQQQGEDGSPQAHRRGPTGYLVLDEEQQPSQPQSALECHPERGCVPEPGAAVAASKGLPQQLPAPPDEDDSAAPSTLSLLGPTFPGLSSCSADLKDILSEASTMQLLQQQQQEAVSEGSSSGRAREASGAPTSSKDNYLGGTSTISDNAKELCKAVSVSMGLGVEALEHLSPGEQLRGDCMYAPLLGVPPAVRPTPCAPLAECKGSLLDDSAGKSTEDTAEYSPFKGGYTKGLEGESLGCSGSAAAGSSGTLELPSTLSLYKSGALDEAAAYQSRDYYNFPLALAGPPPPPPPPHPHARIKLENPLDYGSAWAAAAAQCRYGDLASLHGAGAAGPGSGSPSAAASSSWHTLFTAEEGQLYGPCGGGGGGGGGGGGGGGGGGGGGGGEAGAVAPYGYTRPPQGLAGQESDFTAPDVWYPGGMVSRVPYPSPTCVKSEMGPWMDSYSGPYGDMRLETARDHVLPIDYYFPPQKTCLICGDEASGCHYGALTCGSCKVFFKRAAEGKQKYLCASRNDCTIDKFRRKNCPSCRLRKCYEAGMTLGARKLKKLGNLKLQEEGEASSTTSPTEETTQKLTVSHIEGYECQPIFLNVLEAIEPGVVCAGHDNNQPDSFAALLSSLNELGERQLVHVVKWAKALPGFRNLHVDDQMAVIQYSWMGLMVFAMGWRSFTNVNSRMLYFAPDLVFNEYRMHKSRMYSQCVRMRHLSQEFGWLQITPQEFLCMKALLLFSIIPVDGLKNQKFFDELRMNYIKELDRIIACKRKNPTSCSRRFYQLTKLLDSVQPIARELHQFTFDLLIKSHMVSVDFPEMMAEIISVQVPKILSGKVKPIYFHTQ
smiles,measurement,setting,value
Clc1ccc(C(Cl)(Cl)Cl)cn1,outcome,[1],inactive
same,outcome,[2],inactive
same,outcome,[3],inactive
same,outcome,[4],inactive
same,outcome,[5],inactive
same,outcome,[6],inactive
same,outcome,[7],inactive
same,outcome,[8],inactive
same,Potency,[9],inactive
same,Potency,[10],inactive
same,Potency,[11],inactive
same,Potency,[12],inactive
same,Potency,[13],61.1 µM (active)
same,Potency,[14],inactive
same,Potency,[15],inactive
same,Potency,[16],inactive
same,outcome,[17],inactive
same,outcome,[18],inactive
same,Potency,[19],inactive
same,Potency,[20],inactive
O=C(Cl)OCc1ccccc1,outcome,[1],inactive
same,outcome,[2],inactive
same,outcome,[3],inactive
same,outcome,[4],inactive
same,outcome,[5],inactive
same,outcome,[6],inactive
same,outcome,[7],inactive
same,outcome,[8],inactive
same,Potency,[9],inactive
same,Potency,[10],inactive
same,Potency,[11],inactive
same,Potency,[12],inactive
same,Potency,[13],inactive
same,Potency,[14],inactive
same,Potency,[15],inactive
same,Potency,[19],inactive
Cc1ccc2cc(C)ccc2c1,outcome,[1],inactive
same,outcome,[2],inactive
same,outcome,[3],inactive
same,outcome,[4],inactive
same,outcome,[5],inactive
same,outcome,[6],inactive
same,outcome,[7],inactive
same,outcome,[8],inactive
same,Potency,[9],inactive
same,Potency,[10],inactive
same,Potency,[11],inactive
same,Potency,[12],inactive
same,Potency,[13],inactive
same,Potency,[14],inactive
same,Potency,[15],inactive
same,Potency,[19],inactive
CN(C)C(=O)Oc1cc(OC(=O)N(C)C)cc(C(O)CNC(C)(C)C)c1 (configuration not stated),"fluorescence, % of fluorescein",[1],0.102% [at 18.6 µM]
same,"fluorescence, % of fluorescent control",[2],0.0217% [at 18.6 µM]
same,activity change,[3],-0.0374% [at 18.6 µM]
same,"fluorescence, % of fluorescent control",[4],-0.0016% [at 18.6 µM]
same,"fluorescence, % of Rose Bengal",[5],-0.0966% [at 18.6 µM]
same,"fluorescence, % of fluorescent control",[6],0.0484% [at 18.6 µM]
same,"fluorescence, % of fluorescein control",[7],-0.0661% [at 18.6 µM]
same,"fluorescence, % of fluorescent control",[8],0.0969% [at 18.6 µM]
same,Potency,[9],inactive
same,Potency,[10],inactive
same,Potency,[11],inactive
same,Potency,[12],inactive
same,Potency,[13],inactive
same,Potency,[14],inactive
same,Potency,[15],inactive
same,Potency,[16],inactive
same,outcome,[17],inactive
same,outcome,[18],inactive
same,Potency,[19],inactive
same,Potency,[20],inactive
CCSC(=O)Cl,outcome,[1],inactive
same,outcome,[2],inactive
same,outcome,[3],inactive
same,outcome,[4],inactive
same,outcome,[5],inactive
same,outcome,[6],inactive
same,outcome,[7],inactive
same,outcome,[8],inactive
same,Potency,[9],inactive
same,Potency,[10],inactive
same,Potency,[11],inactive
same,Potency,[12],inactive
same,Potency,[13],inactive
same,Potency,[14],inactive
same,Potency,[15],inactive
same,Potency,[16],inactive
same,Potency,[19],inactive
same,Potency,[20],inactive
CC(C)NCC(O)c1ccc([N+](=O)[O-])cc1 (configuration not stated),outcome,[1],inactive
same,outcome,[2],inactive
same,outcome,[3],inactive
same,outcome,[4],inactive
same,outcome,[5],inactive
same,outcome,[6],inactive
same,outcome,[7],inactive
same,outcome,[8],inactive
same,Potency,[9],inactive
same,Potency,[10],inactive
same,Potency,[11],inactive
same,Potency,[12],inactive
same,Potency,[13],inactive
same,Potency,[14],inactive
same,Potency,[15],inactive
same,Potency,[19],inactive
CC(=O)OCC1=C(C(=O)O)N2C(=O)[C@@H](N)[C@H]2SC1,"fluorescence, % of fluorescein",[1],-0.0094% [at 18.6 µM]
same,"fluorescence, % of fluorescent control",[2],-0.0418% [at 18.6 µM]
same,activity change,[3],0.0026% [at 18.6 µM]
same,"fluorescence, % of fluorescent control",[4],0.162% [at 18.6 µM]
same,"fluorescence, % of Rose Bengal",[5],0.155% [at 18.6 µM]
same,"fluorescence, % of fluorescent control",[6],-0.0695% [at 18.6 µM]
same,"fluorescence, % of fluorescein control",[7],0.161% [at 18.6 µM]
same,"fluorescence, % of fluorescent control",[8],0.185% [at 18.6 µM]
same,Potency,[9],inactive
same,Potency,[10],inactive
same,Potency,[11],inactive
same,Potency,[12],inactive
same,Potency,[13],inactive
same,Potency,[14],inactive
same,Potency,[15],inactive
same,Potency,[19],inactive
